PubChem BioAssay (NCI)
Values joined by “and” are separate entries in the source; they are usually repeats but may differ in a detail not shown here. Identical values can stand only once. About 79,000 compounds went through this panel and 15% of them were active in at least one assay; those are over-represented in the sample as a whole. Values without a mark were called inactive. Active and inactive are the calls of the source. Cut-off read from the data, not from the text of the source: active = growth inhibition above about 70%; inactive = the rest.

Experiments:
[1] = NCI Yeast Anticancer Drug Screen. Data for the rad50 strain (AID 155);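 note: 0% = growth of vehicle-only cultures of the same strain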; settings: S. cerevisiae rad50 strain growth inhibition; at 50.0 µM; stronger effect = higher value
How it was run: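 A DNA repair-deficient yeast mutant serves as the test organism; compound-induced growth inhibition is calculated against vehicle-treated cells.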

[2] = NCI Yeast Anticancer Drug Screen. Data for the mec2-1 strain (AID 157); settings: S. cerevisiae mec2-1 strain, at 50.0 µM, stronger effect = higher value
How it was run: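 Strain: mec2-1 (DNA repair/cell cycle alteration). Compound exposure, then growth measured; inhibition expressed relative to vehicle.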

[3] = NCI Yeast Anticancer Drug Screen. Data for the sgs1 mgt1 strain (AID 161);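 note: 0% = growth of cultures given vehicle only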; settings: S. cerevisiae sgs1 mgt1 strain, at 50.0 µM, stronger effect = higher value
How it was run: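 Mutant yeast exposed to compound; growth scored against vehicle-only wells.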

[4] = NCI Yeast Anticancer Drug Screen. Data for the cln2 rad14 strain (AID 165);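 note: 0% = growth equal to vehicle treated cultures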; settings: S. cerevisiae cln2 rad14 strain, at 50.0 µM, stronger effect = higher value
How it was run: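 Compounds are applied to the cln2 rad14 yeast strain, and growth is then compared with that of vehicle-treated cultures to give inhibition.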

[5] = NCI Yeast Anticancer Drug Screen. Data for the bub3 strain (AID 167); settings: S. cerevisiae bub3 mutant strain, at 50.0 µM, stronger effect = higher value
How it was run: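 Inhibition values come from growth of compound-treated mutant yeast normalised to vehicle-treated controls.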

[6] = NCI Yeast Anticancer Drug Screen. Data for the mlh1 rad18 strain (AID 175); settings: S. cerevisiae mlh1 rad18 strain growth inhibition; at 50.0 µM; stronger effect = higher value
How it was run: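 Read-out is yeast growth inhibition, calculated against vehicle-only controls. The compound was applied to a strain engineered with DNA damage repair alterations.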

Compound: CC(C)(C[N+](=O)[O-])C[N+](=O)[O-]
- growth inhibition [1]: -1.45%
- growth inhibition [2]: -34.1%
- growth inhibition [3]: 15.6%
- growth inhibition [4]: -19.1%
- growth inhibition [5]: -1.7%
- growth inhibition [6]: 10.9%

Compound: O=C(COc1ccc(Cl)cc1C(=O)O)Nc1cccc(NC(=O)Nc2cccc(S(=O)(=O)F)c2)c1
- growth inhibition [1]: 2.3%
- growth inhibition [2]: -13.3%
- growth inhibition [3]: -12.9%
- growth inhibition [4]: -17.9%
- growth inhibition [5]: 1.95%
- growth inhibition [6]: 11.6%

Compound: CN(C)CCNC(=O)c1cccc(COC(=O)Nc2ccc(N(CCCl)CCCl)cc2)c1[N+](=O)[O-]
- growth inhibition [1]: -3.55%
- growth inhibition [2]: -15.8%
- growth inhibition [3]: 1.2%
- growth inhibition [4]: -49.8%
- growth inhibition [5]: -3.65%
- growth inhibition [6]: -11.9%

Compound: CC(=O)OC1(C(C)=O)CC2(c3ccccc3)OC1(c1ccccc1)c1ccccc12 (centres undefined)
- growth inhibition [1]: -0.55%
- growth inhibition [2]: 12.1%
- growth inhibition [3]: 9%
- growth inhibition [4]: 10.2%
- growth inhibition [5]: -3.9%
- growth inhibition [6]: 7.25%

Compound: FC(F)(F)c1ccc(Cl)c(NC2=NCCS2)c1
- growth inhibition [1]: 14.2%
- growth inhibition [2]: 24.8%
- growth inhibition [3]: 19.4%
- growth inhibition [4]: 11.2%
- growth inhibition [5]: 11%
- growth inhibition [6]: 20.2%

Compound: OCC1OC(n2cnc3cc(Cl)c(Cl)cc32)C(O)C1O (centres undefined)
- growth inhibition [1]: -1.1%
- growth inhibition [2]: 13.8%
- growth inhibition [3]: 21.9%
- growth inhibition [4]: -19.5%
- growth inhibition [5]: 6.4%
- growth inhibition [6]: 5%

Compound: O=P(N1CCOCC1)(N1CC1)N1CC1
- growth inhibition [1]: 15.4%
- growth inhibition [2]: -7.35%
- growth inhibition [3]: -0.15%
- growth inhibition [4]: 13.7%
- growth inhibition [5]: 9%
- growth inhibition [6]: 34.7%

Compound: O=P1(N2CCOCC2)OC(c2ccccc2)=CCN1c1ccc(Cl)cc1 (centres undefined)
- growth inhibition [1]: -8.9%
- growth inhibition [2]: 1.3%
- growth inhibition [3]: -1.85%
- growth inhibition [4]: -20.1%
- growth inhibition [5]: 5.2%
- growth inhibition [6]: 6.55%

Compound: CN(C)C(=O)CCl
- growth inhibition [1]: 1.85%
- growth inhibition [2]: 6.15%
- growth inhibition [3]: 20.6%
- growth inhibition [4]: 9.9%
- growth inhibition [5]: -5.55%
- growth inhibition [6]: 7.25%

Compound: O=C(O)CCCNSc1ccccc1[N+](=O)[O-]
- growth inhibition [1]: 71.2% (active)
- growth inhibition [2]: 44.5%
- growth inhibition [3]: 73% (active)
- growth inhibition [4]: 48.9%
- growth inhibition [5]: 68.4%
- growth inhibition [6]: 72% (active)

Compound: COC(C(=O)C(O)C(C)O)C1Cc2cc3cc(OC4CC(OC(C)=O)C(OC5CC(O)C(OC)C(C)O5)C(C)O4)cc(O)c3c(O)c2C(=O)C1OC1CC(OC2CC(OC3CC(C)(O)C(OC(=O)C(C)C)C(C)O3)C(O)C(C)O2)C(O)C(C)O1 (centres undefined)
- growth inhibition [1]: 1.55% and 17.7%
- growth inhibition [2]: -5.45% and 28.8%
- growth inhibition [3]: -24.6% and 17.3%
- growth inhibition [4]: 52.5% and 58%
- growth inhibition [5]: -19.4% and 35.5%
- growth inhibition [6]: 1.2% and 17.1%

Compound: C[CH2][Pb]([CH2]C)([CH2]C)[n]1ccnc1
- growth inhibition [1]: -22.6%
- growth inhibition [2]: -6.8%
- growth inhibition [3]: -11.9%
- growth inhibition [4]: -29.3%
- growth inhibition [5]: -1.4%
- growth inhibition [6]: -9%

Compound: CC(=O)OC1=CCC2(C)C(CCC3C4CCC(OC(C)=O)C4(C)CCC32)C1=O (centres undefined)
- growth inhibition [1]: 87.5% (active)
- growth inhibition [2]: 79.4% (active)
- growth inhibition [3]: 87.5% (active)
- growth inhibition [4]: 72.3% (active)
- growth inhibition [5]: 73.5% (active)
- growth inhibition [6]: 85.3% (active)

Compound: O=P1(N(CCCl)CCCl)OC(c2ccccc2)=CCN1c1ccccc1 (centres undefined)
- growth inhibition [1]: 0.6%
- growth inhibition [2]: 20.1%
- growth inhibition [3]: 57.2%
- growth inhibition [4]: 32.4%
- growth inhibition [5]: 50%
- growth inhibition [6]: 34.6%

Compound: O=C1NC2(CCCCC2)C(=O)N1CCCCN(CCCl)CCCl
- growth inhibition [1]: 1%
- growth inhibition [2]: 9.8%
- growth inhibition [3]: 9.2%
- growth inhibition [4]: 5.2%
- growth inhibition [5]: 21.4%
- growth inhibition [6]: -5.85%

Compound: CN(C)c1ccc(N=[N+]=[N-])cc1
- growth inhibition [1]: 3.05%
- growth inhibition [2]: 11%
- growth inhibition [3]: 10.3%
- growth inhibition [4]: -74.8%
- growth inhibition [5]: -6.45%
- growth inhibition [6]: 8.15%

Compound: [C-]#[O+].[C-]#[O+].[C-]#[O+].[C-]#[O+].[Cr].c1ccc([PH+](CC[PH+](c2ccccc2)c2ccccc2)CC[PH+](c2ccccc2)c2ccccc2)cc1
- growth inhibition [1]: 14.9%
- growth inhibition [2]: 3.75%
- growth inhibition [3]: -3.35%
- growth inhibition [4]: 32.2%
- growth inhibition [5]: 19.4%
- growth inhibition [6]: 6.2%

Compound: CN(N=O)c1ccc([N+](=O)[O-])cc1
- growth inhibition [1]: 26.2%
- growth inhibition [2]: 26.4%
- growth inhibition [3]: 15.8%
- growth inhibition [4]: 18.2%
- growth inhibition [5]: 24.4%
- growth inhibition [6]: 28.1%

Compound: CCOC(=O)C1=C(OC(OCC)C(CC)[Se]c2ccccc2)CCC1 (centres undefined)
- growth inhibition [1]: 50.4%
- growth inhibition [2]: 10.6%
- growth inhibition [3]: 40%
- growth inhibition [4]: 22.4%
- growth inhibition [5]: 22.7%
- growth inhibition [6]: 39.9%

Compound: O=C(CN1CCOCC1)c1ccc2ccccc2c1
- growth inhibition [1]: 10.1%
- growth inhibition [2]: 2.05%
- growth inhibition [3]: 8.4%
- growth inhibition [4]: -14.4%
- growth inhibition [5]: 17%
- growth inhibition [6]: 9.85%

Compound: CCOP(=O)(CCC[N+](=O)[O-])OCC
- growth inhibition [1]: -12.1%
- growth inhibition [2]: -11.9%
- growth inhibition [3]: -18.7%
- growth inhibition [4]: -15.8%
- growth inhibition [5]: 1.35%
- growth inhibition [6]: -7.65%

Compound: COC1=CC(=Nc2ccc(N(CCCl)CCCl)cc2)C=CC1=O
- growth inhibition [1]: 17.6%
- growth inhibition [2]: 26.8%
- growth inhibition [3]: 14.3%
- growth inhibition [4]: 11.4%
- growth inhibition [5]: 15.1%
- growth inhibition [6]: 28.6%

Compound: CN(C)C(=S)Oc1ccc(S(=O)(=O)F)cc1
- growth inhibition [1]: 34.2%
- growth inhibition [2]: 17.2%
- growth inhibition [3]: 14.6%
- growth inhibition [4]: 22.6%
- growth inhibition [5]: 8.65%
- growth inhibition [6]: 20.9%

Compound: N#CC(C#N)/C=C/[Se]c1ccccc1
- growth inhibition [1]: 14.2%
- growth inhibition [2]: 1.65%
- growth inhibition [3]: 2.1%
- growth inhibition [4]: 26.8%
- growth inhibition [5]: 0.35%
- growth inhibition [6]: 3.6%

Compound: O=P(O)(OCCc1ccccc1)Oc1ccccc1O
- growth inhibition [1]: -6.05%
- growth inhibition [2]: -4.55%
- growth inhibition [3]: -20.7%
- growth inhibition [4]: -1.15%
- growth inhibition [5]: -10.7%
- growth inhibition [6]: 13.6%

Compound: N#CC(c1ccccc1)N1CCCN(C(C#N)c2ccccc2)C1c1ccc(N(CCCl)CCCl)cc1 (centres undefined)
- growth inhibition [1]: 11.1%
- growth inhibition [2]: -1.5%
- growth inhibition [3]: 2.25%
- growth inhibition [4]: -17.3%
- growth inhibition [5]: -0.9%
- growth inhibition [6]: 9.65%

Compound: CC1C2Cc3ccc(O)cc3C1(C)CCN2CCC(=O)c1ccccc1 (centres undefined)
- growth inhibition [1]: -8.85%
- growth inhibition [2]: 1.4%
- growth inhibition [3]: -7.3%
- growth inhibition [4]: 18.2%
- growth inhibition [5]: 5.6%
- growth inhibition [6]: 9.55%

Compound: C[N+]1(CCCl)CCc2cc([N+](=O)[O-])ccc2C1 (centres undefined)
- growth inhibition [1]: -25.1%
- growth inhibition [2]: -84.7%
- growth inhibition [3]: -24.9%
- growth inhibition [4]: -16.1%
- growth inhibition [5]: -12.6%
- growth inhibition [6]: -9.8%

Compound: CN1CCC2CC(=O)NC1(C)C2(C)C (centres undefined)
- growth inhibition [1]: 13.2%
- growth inhibition [2]: 2.05%
- growth inhibition [3]: 17.9%
- growth inhibition [4]: 4.5%
- growth inhibition [5]: -2.2%
- growth inhibition [6]: 11.9%

Compound: CC(=O)CC(C)=O.CC(=O)CC(C)=O.CC(=O)CC(C)=O.[Sm]
- growth inhibition [1]: 53%
- growth inhibition [2]: 13.8%
- growth inhibition [3]: 37.1%
- growth inhibition [4]: 31.9%
- growth inhibition [5]: 9.1%
- growth inhibition [6]: 33.8%

Compound: OC(Br)C1C(c2ccccc2)N1C1CCCCC1 (centres undefined)
- growth inhibition [1]: -2%
- growth inhibition [2]: 18.4%
- growth inhibition [3]: -3.35%
- growth inhibition [4]: -11.2%
- growth inhibition [5]: 0.15%
- growth inhibition [6]: 7.4%

Compound: CC(C)OC(N)=O
- growth inhibition [1]: -2.35%
- growth inhibition [2]: -24.9%
- growth inhibition [3]: 29.2%
- growth inhibition [4]: 13.6%
- growth inhibition [5]: -21%
- growth inhibition [6]: -6.85%

Compound: NC(=NCCCC(NCc1ccccc1)C(=O)O)N[N+](=O)[O-] (centres undefined)
- growth inhibition [1]: 16.3%
- growth inhibition [2]: 17.6%
- growth inhibition [3]: 16.6%
- growth inhibition [4]: 16.9%
- growth inhibition [5]: 6.85%
- growth inhibition [6]: 16.1%

Compound: O=C1CCCC2C3CC(CN12)C1CCCCN1C3 (centres undefined)
- growth inhibition [1]: 9.85% and 15.7%
- growth inhibition [2]: -18.3% and -13.9%
- growth inhibition [3]: -3.4% and 6.75%
- growth inhibition [4]: 9.05% and 21.3%
- growth inhibition [5]: -11.8% and 26.9%
- growth inhibition [6]: -29.3% and 32.3%

Compound: Cc1ccc(O)cc1
- growth inhibition [1]: -27.4%
- growth inhibition [2]: 24.1%
- growth inhibition [3]: -22%
- growth inhibition [4]: -31.2%
- growth inhibition [5]: 1.1%
- growth inhibition [6]: -30.1%

Compound: O=C([O-])C[OH+]c1ccc(Cl)cc1Cl.O=C([O-])C[OH+]c1ccc(Cl)cc1Cl.[Ni+2]
- growth inhibition [1]: 10.3%
- growth inhibition [2]: 21.6%
- growth inhibition [3]: 18.9%
- growth inhibition [4]: 3.1%
- growth inhibition [5]: 3.85%
- growth inhibition [6]: 41.5%

Compound: CC(=O)OC1(c2nccc3ccccc23)CCN(Cc2ccccc2)CC1
- growth inhibition [1]: 17.8%
- growth inhibition [2]: 9.45%
- growth inhibition [3]: 6.8%
- growth inhibition [4]: -8.3%
- growth inhibition [5]: 7.25%
- growth inhibition [6]: 12%

Compound: O=NNc1nc2ccccc2[nH]1
- growth inhibition [1]: 6.5%
- growth inhibition [2]: -0.65%
- growth inhibition [3]: 2.05%
- growth inhibition [4]: -24.6%
- growth inhibition [5]: -6.95%
- growth inhibition [6]: 8.85%

Compound: C[C@]12CCC(=O)N[C@@H]1CC[C@@H]1[C@@H]2CC[C@]2(C)[C@@H](OC(=O)COc3ccc(N(CCCl)CCCl)cc3)CC[C@@H]12
- growth inhibition [1]: 0.45%
- growth inhibition [2]: 4.7%
- growth inhibition [3]: 0.15%
- growth inhibition [4]: 11.8%
- growth inhibition [5]: 5.75%
- growth inhibition [6]: -12.8%
